Screen size: about 410,000 compounds; about 18,000 (4.4%) were called active. Not shown: some 7% with an inconclusive outcome. The sample holds actives, similar compounds and a random draw of the others, so the mix is not that of the screen. No stated cut-off is given here; in the data, active means activity change below about -60%; inconclusive means no clear call, values can overlap the other calls; inactive means above about -39%.
On the % scale 0 is the no-effect control and ±100 the full control effect.

A short description of the assay: qHTS Assay for inhibitors of the human cytomegalovirus (HCMV). Particulars: HFF cells, HCMV-luciferase reporter, 72 h; at 57.5 µM; hits give low values. In outline:
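Inhibition of viral replication was scored as loss of reporter luminescence in HFFs infected with HCMV-luciferase (MOI 1 PFU/cell) for 72 h; compounds tested at 2 doses, normalized to buffer and Salinomycin controls.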
On to `COC(=O)C1=C(C(=O)OC)[C@@H]2N(C)c3ccccc3[C@@]23C[C@@H](C(=O)OC)N(C(C)=O)C3=N1`, for which the activity change, negative = inhibition was -27% (inactive).

`Cc1cc(C(=O)NC2CCCc3c2cnn3-c2cccc(C)c2C)c(C)o1` (stereo not drawn): the activity change, negative = inhibition was -73.8% (active).

In the case of `COc1cc2c(cc1OC)C(/C=C/c1ccco1)=NCC2`, the activity change, negative = inhibition is -61.3% (active).

Consider `CC(C)C(=O)Nc1nnc(SCC(=O)N2C(C)CCCC2C)s1` (stereo not drawn), for which the activity change, negative = inhibition was -28.8% (inactive).

For the molecule `CCC(C(=O)Nc1cc(OC)ccc1OC)n1c(=O)c(C(F)(F)F)nc2ccccc21` (stereo not drawn), the activity change, negative = inhibition is -4.66% (inactive).

With `CC(C)(C)OC(=O)N1CCC(c2c(C(=O)Nc3ccc4c(c3)OCO4)cnn2-c2ccccc2)CC1`, the activity change, negative = inhibition is -8.71% (inactive).

Consider `O=C1CSc2ccc(S(=O)(=O)NCc3ccccc3)cc2N1`, for which the activity change, negative = inhibition is 0% (inactive).

Take `COc1cc(NS(=O)(=O)c2cccs2)cc(OC)c1`: the activity change, negative = inhibition is 16.4% (inactive).

Turning to `Cc1ccc(NC(=O)CN2C(=O)CC(C)Sc3ccccc32)c(C)c1` (stereo not drawn), the activity change, negative = inhibition was -2.3% (inactive).

As for `COc1cccc(C(NC(C)=O)c2nc(-c3ccccc3OC)cs2)c1` (stereo not drawn), the activity change, negative = inhibition is 28.9% (inactive).

On to `CN1CCN(S(=O)(=O)c2ccc(N3CCN(c4ccccc4O)CC3)c([N+](=O)[O-])c2)CC1`, for which the activity change, negative = inhibition was -9.97% (inactive).

Take `COc1ccc(C(=O)Oc2ccc(-c3nnco3)cc2)cc1S(=O)(=O)N1CCOCC1`: the activity change, negative = inhibition was -83.8% (active).

Turning to `Cc1c(C)c(C)c(S(=O)(=O)N2CCC3(CC2)OCCO3)c(C)c1C`, the activity change, negative = inhibition is -6.48% (inactive).

On to `O=C(Nc1nnc(-c2ccccc2F)s1)c1ccccc1F`, for which the activity change, negative = inhibition was 85% (inactive).

For the molecule `Cc1cc(C(=O)OCC(=O)c2c(N)n(C)c(=O)n(C)c2=O)c(C)o1`, the activity change, negative = inhibition was -20.6% (inactive).

`Cc1ccc(C)c(N2CCN(C(=O)Cn3ncc4c(=O)oc5ccc(C)cc5c43)CC2)c1`: the activity change, negative = inhibition was 4.14% (inactive).

As for `CCN(CCCNC(=O)c1c(C)oc2ncn(CC(C)C)c(=O)c12)Cc1ccccc1`, the activity change, negative = inhibition was -5.33% (inactive).

Take `C/C(=N\NC(=O)c1cc2c(s1)CCC(C)C2)c1cccnc1` (stereo not drawn): the activity change, negative = inhibition was -78.9% (active).

Regarding `C=CCN1C=C(C(=O)c2ccccc2)C(=O)CC1`, the activity change, negative = inhibition is -25.3% (inactive).

In the case of `O=C(O)c1ccc(Cn2cnc3c(=S)nc[nH]c32)cc1`, the activity change, negative = inhibition is 1.65% (inactive).

Regarding `NC(c1csc(NC(=O)Nc2ccccc2Oc2ccccc2)n1)c1ccccc1Cl` (stereo not drawn), the activity change, negative = inhibition is -24.7% (inactive).

For `COC(=O)C1(O)CC(C(C)C)=NN1C(=O)c1ccc(Cl)cc1` (stereo not drawn), the activity change, negative = inhibition is 27.1% (inactive).

Consider `COc1ccccc1-c1n[nH]nc1C1=CC(=O)CC(C)(C)C1`, for which the activity change, negative = inhibition is -4.89% (inactive).

In the case of `CC(C)c1ccc(NC(=O)c2ccc(Cn3nc(N4CCN(c5ccccc5)CC4)ccc3=O)o2)cc1`, the activity change, negative = inhibition is -19.5% (inactive).

Take `Cc1c(NC(=O)C(C)Oc2cccc(Cl)c2)c(=O)n(-c2ccccc2)n1C` (stereo not drawn): the activity change, negative = inhibition was -25% (inactive).

For the molecule `COc1ccc(C(=O)OCC(=O)NCC2CCCO2)cc1[N+](=O)[O-]` (stereo not drawn), the activity change, negative = inhibition was 15.2% (inactive).

In the case of `COc1ccc(-c2nc(Cn3c(=O)cc(C)c4c(C)nn(-c5ccccc5)c43)c(C)o2)cc1OC`, the activity change, negative = inhibition was 18.8% (inactive).

Regarding `COc1ccc(OC)c(CNC(=O)Cn2nc(C)c3c(C)n(-c4ccccc4)nc3c2=O)c1`, the activity change, negative = inhibition was -18.6% (inactive).

With `O=C(O)CC(SCC(=O)Nc1ccc(Br)cc1)C(=O)O` (stereo not drawn), the activity change, negative = inhibition was -19% (inactive).

Regarding `CN1OC[C@@H]2CN(C(=O)C(C)(C)C)[C@H](c3ccc(-n4ccnc4)cc3)C[C@@H]21`, the activity change, negative = inhibition is 22.3% (inactive).

Consider `CN(c1ccccc1)c1ccc([N+](=O)[O-])c2nonc12`, for which the activity change, negative = inhibition is -75% (active).

Take `CCOc1ccc(CCNC(=O)c2csc3c2CCCCC3)cc1`: the activity change, negative = inhibition was -5.3% (inactive).

As for `O=C(Nc1c(-c2ccc(F)cc2)nc2ccccn12)c1cccc(F)c1`, the activity change, negative = inhibition was -69.4% (active).

With `Cc1cc(C)c2sc(NC(=O)c3ccc(S(=O)(=O)N4CCCC4)cc3)nc2c1`, the activity change, negative = inhibition is 1.97% (inactive).

For the molecule `Cc1ccc(-c2csc(NC(=O)C3=COCCO3)n2)cc1C`, the activity change, negative = inhibition was -61.5% (active).

Turning to `COc1ccc(OC)c(CNC(=O)c2c3c(nc4ccccc24)C(=O)N(C2CCCCC2)C3)c1`, the activity change, negative = inhibition is 18.7% (inactive).

Take `CCC1CCC2(CC1)NC(=O)N(CC(=O)Nc1ccc(OC)cc1)C2=O` (stereo not drawn): the activity change, negative = inhibition is -8.02% (inactive).

Regarding `CCOCCCNC(=O)c1ccc2nc(CCc3ccccc3)oc2c1`, the activity change, negative = inhibition is 18.3% (inactive).

Consider `Cc1cccnc1C(NC(=O)C1CCN(Cc2ccc(Cl)c(Cl)c2)CC1)c1ccc(Cl)cc1` (stereo not drawn), for which the activity change, negative = inhibition was -88.1% (active).

On to `CC(=O)Nc1ccc(S(=O)(=O)N2CCN(CCCOc3cc(C)ccc3C)CC2)cc1`, for which the activity change, negative = inhibition was -65.9% (active).

On to `O=[N+]([O-])c1cc([N+](=O)[O-])c2cccnc2c1O`, for which the activity change, negative = inhibition was -19.7% (inactive).

On to `Cc1cc(C)cc(NS(=O)(=O)c2cc3c(cc2C)NC(=O)CO3)c1`, for which the activity change, negative = inhibition was -26.3% (inactive).

As for `O=C(COC(=O)CNC(=O)C1CCCCC1)NCc1ccccc1`, the activity change, negative = inhibition was 69.4% (inactive).

As to `O=C(Nc1cccc(-c2nc3ccccc3o2)c1)c1cccc(Br)c1`, the activity change, negative = inhibition is -11.9% (inactive).

As to `CN(C)C(CNC(=O)c1cccc(C#N)c1)c1ccco1` (stereo not drawn), the activity change, negative = inhibition was -2.12% (inactive).

With `Cc1nc2ccccc2cc1OCc1ccc(F)cc1`, the activity change, negative = inhibition is -82.9% (active).

Consider `O=C(CCC1N=C2c3ccccc3N=C(SCc3ccccc3F)N2C1=O)NCCc1ccccc1` (stereo not drawn), for which the activity change, negative = inhibition was -29% (inactive).

In the case of `COc1ccc(/C=C/C(=O)Nc2ccc(C)cc2)cc1S(=O)(=O)N1CCOCC1`, the activity change, negative = inhibition was -73.1% (active).

With `C/C(=N\NC(=O)c1ccccc1F)c1ccccn1`, the activity change, negative = inhibition was -113% (active).

For `O=S(=O)(Nc1ncnc2sccc12)c1cccc(F)c1`, the activity change, negative = inhibition is 30.2% (inactive).

Consider `Cc1ccc2nc(NC(=O)c3nc(SCc4ccccc4F)ncc3Cl)sc2c1`, for which the activity change, negative = inhibition is 16.7% (inactive).

Turning to `C=C(C)CNC(=S)Nc1ccc(S(=O)(=O)Nc2cnc3ccccc3n2)cc1`, the activity change, negative = inhibition is -30.9% (inactive).

Regarding `COc1ccccc1CNC(=O)CS(=O)(=O)c1cccc2nsnc12`, the activity change, negative = inhibition was 22.9% (inactive).

Take `CCc1ccc(C2=CC(=O)CC(C)(C)C2=O)cc1`: the activity change, negative = inhibition was -23% (inactive).

Regarding `CC(=O)N1c2ccc(S(=O)(=O)N3CCCC(C(=O)Nc4cccc(F)c4)C3)cc2CC1C` (stereo not drawn), the activity change, negative = inhibition was -31.3% (inactive).

For the molecule `COCCCNC(=O)[C@H]1N2C(=O)c3ccccc3C2SC1(C)C` (stereo partly drawn), the activity change, negative = inhibition is 36.2% (inactive).

`CCCCNC(=O)CSc1nc2cc3c(cc2c(=O)n1CCCCCC(=O)NCc1ccc2c(c1)OCO2)OCO3`: the activity change, negative = inhibition was 25.2% (inactive).

Take `O=[N+]([O-])/C=C/c1ccc2c(ccn2Cc2ccccc2)c1`: the activity change, negative = inhibition is -98% (active).

Consider `CC(NC(=O)Nc1cccc([N+](=O)[O-])c1)c1ccc2c(c1)OCO2` (stereo not drawn), for which the activity change, negative = inhibition was -64.3% (active).

For the molecule `COc1ccc(-c2n[nH]c3c2CN(C(=O)c2ccc(F)cc2)CC3)cc1`, the activity change, negative = inhibition is 0% (inactive).

Regarding `Cc1ccc(C(=O)N/C(=C\c2cn(S(=O)(=O)N(C)C)c3ccccc23)C(=O)N2CCCC2)cc1`, the activity change, negative = inhibition was -95.9% (active).

Consider `Cc1ccc(OCC(=O)Nc2ccccc2Sc2ccc(Cl)cc2)c([N+](=O)[O-])n1`, for which the activity change, negative = inhibition is -14.6% (inactive).

As for `CC(=NNC(N)=O)c1ccc(Cl)c(-n2cccc2)c1`, the activity change, negative = inhibition was 25.6% (inactive).

`CCS(=O)(=O)N1CCC(N2CCN(c3ccccc3)CC2)CC1`: the activity change, negative = inhibition is 12.5% (inactive).

For `CCOc1ccccc1C(=O)NCc1ccc2c(c1)CCN2C(=O)c1ccc(F)cc1`, the activity change, negative = inhibition is -15.6% (inactive).

As for `Cc1ccc2c(=O)c(C(=O)c3ccc(F)cc3)cn(CC(=O)NC3CCCCC3)c2n1`, the activity change, negative = inhibition was 6.71% (inactive).

On to `CC(C)CC(=O)Nc1ccc(Cc2ccncc2)cc1`, for which the activity change, negative = inhibition is -32.9% (inactive).

`CC(=O)N1CCc2c(sc(NC(=O)CCS(=O)(=O)c3ccc(C)cc3)c2C(N)=O)C1`: the activity change, negative = inhibition was 5.61% (inactive).

Regarding `COc1ccc(NC(=O)C(c2ccccc2)N2Cc3ccccc3C2=O)cc1` (stereo not drawn), the activity change, negative = inhibition was -2.09% (inactive).

Turning to `O=C(COC(=O)Cc1ccccc1F)NCCc1ccccc1`, the activity change, negative = inhibition is 106% (inactive).

`CCOc1ccc(Nc2c(S(=O)(=O)c3ccccc3)cnc3ccccc23)cc1`: the activity change, negative = inhibition was -70% (active).

Consider `CC(C)c1ccc(OCC(=O)N(Cc2ccc(N(C)C)cc2)C2CCS(=O)(=O)C2)cc1` (stereo not drawn), for which the activity change, negative = inhibition is 7.29% (inactive).

As for `CCOc1cc(/C=C(\C#N)C(=O)Nc2ccccc2C)ccc1OCc1cc(=O)n2nc(CC)sc2n1`, the activity change, negative = inhibition is -5.21% (inactive).

Turning to `Cc1nc(/N=C(\N)NC(=O)NC2CCCCC2)nc2ccccc12`, the activity change, negative = inhibition is -84.3% (active).

Take `O=C(C1COc2ccccc2O1)N(Cc1cccnc1)c1nc2c(F)cc(F)cc2s1` (stereo not drawn): the activity change, negative = inhibition is 0% (inactive).

`O=C(c1ccc(C(F)(F)F)cc1)N1CCC(c2nc(-c3ccc(S(=O)(=O)N4CCCC4)cc3)no2)CC1`: the activity change, negative = inhibition is -39.7% (inactive).

In the case of `COCCCNC(=O)c1cccc2c(-c3ccc(O)c(OC)c3)coc12`, the activity change, negative = inhibition is 71.3% (inactive).

In the case of `N=c1ccccn1Cc1ccccc1`, the activity change, negative = inhibition was -18.5% (inactive).

Regarding `O=C(CSc1nc(=O)[nH]c2c1CCCC2)Nc1cc(C(F)(F)F)ccc1Cl`, the activity change, negative = inhibition was -20.6% (inactive).

For `O=C(Nc1ccccc1Cl)N1CCN(c2ccc3nncn3n2)CC1`, the activity change, negative = inhibition was -11.9% (inactive).

In the case of `CCCc1ccc(-c2c(C)sc(NC(=O)c3ccnn3C)c2C#N)cc1`, the activity change, negative = inhibition was -97.3% (active).

Consider `O=C(Nc1ccccc1C(=O)N1CCOCC1)c1ccc(Cl)cc1`, for which the activity change, negative = inhibition was 8.32% (inactive).

Turning to `Cc1ccc(S(=O)(=O)Nc2ccc(F)c(S(=O)(=O)N3CCOCC3)c2)cc1`, the activity change, negative = inhibition was 11.9% (inactive).

`Cc1ccc2nsnc2c1S(=O)(=O)N1CCCC1C(=O)O` (stereo not drawn): the activity change, negative = inhibition was -8.96% (inactive).

As for `CC1(C(=O)OCC(=O)Nc2ncc(Cl)cc2Cl)CC1(Cl)Cl` (stereo not drawn), the activity change, negative = inhibition was -27.2% (inactive).

Regarding `COc1ccc(CCn2cc3c(c2-c2ccc(Br)cc2)c(=O)n(C)c(=O)n3C)cc1OC`, the activity change, negative = inhibition is 15.4% (inactive).

`CCOC(=O)c1ccn(S(=O)(=O)c2ccc(C)cc2)c1-c1ccccc1`: the activity change, negative = inhibition was -18.7% (inactive).

`CCOc1ccc(/C=C(\C#N)c2nc3ccccc3c(=O)[nH]2)cc1OC`: the activity change, negative = inhibition was 18% (inactive).
